Reference: PubChem BioAssay AID624387 (National Center for Advancing Translational Sciences (NCATS), 2012)

What follows are compounds tested against Pyruvate kinase PKM (Homo sapiens) (UniProt P14618) (assay: qHTS for Activators of Human Muscle Isoform 2 Pyruvate Kinase: Extended Characterization using M1 for Probe 2). Conditions: purified hPK-M1, Kinase-Glo ATP luminescence, 1 h; series mostly up to 57.7 µM; activity change, positive = activation: at the top concentration; active = well fitted curve in the direction sought with a large enough effect; inactive = no such curve, though single readings can be large or run the other way.
Description: Human pyruvate kinase muscle isoform 1 (hPK-M1) enzyme was supplied as a highly purified (>95% pure) preparation from Harvard Medical School and assayed for its ability to generate ATP from ADP using phosphoenolpyruvate (PEP) as a substrate. ATP generation was detected in a coupled reaction by luciferase-mediated luminescence, an ATP-dependent process. Pyruvate kinase substrates, PEP and ADP, were present in the assay at Km and approximately 10-fold below Km respectively. The enzyme was assayed at an intermediate level of activity to screen for both inhibitors and activators. NIH Chemical Genomics Center [NCGC] NIH Molecular Libraries Probe Centers Network [MLPCN] MLPCN Grant: MH085679 Assay Submitter (PI): Matthew G. Vander Heiden, Harvard Medical School
Three uL of substrate mix (at r.t.) in assay buffer (50 mM Imidazole pH7.2, 50 mM KCl, 7 mM MgCl2, 0.01% Tween 20, 0.05% BSA) was dispensed into white solid bottom 1,536 well microtiter plates so that the final concentrations of substrates in the assay were 0.1 mM ADP and 0.5 mM PEP. 23 nL of compound were delivered by a pin tool and 1 uL of enzyme mix (final concentration of 1 nM) in assay buffer (4 degree Celsius) was added. Plates were incubated at room temperature for 1 hour. Two uL of detection mix (Kinase-Glo, Promega; at 4 degree Celsius protected from light) was added and luminescence read by a ViewLux (Perkin Elmer) at 1 second exposure/plate. Data were normalized to the uninhibited (row 31). Additionally, a no enzyme and 5-fold enzyme control was dispensed in row 32, split equally between the two conditions.

Pyruvate kinase PKM (Homo sapiens), sequence (P14618 whole entry, looked up, canonical isoform): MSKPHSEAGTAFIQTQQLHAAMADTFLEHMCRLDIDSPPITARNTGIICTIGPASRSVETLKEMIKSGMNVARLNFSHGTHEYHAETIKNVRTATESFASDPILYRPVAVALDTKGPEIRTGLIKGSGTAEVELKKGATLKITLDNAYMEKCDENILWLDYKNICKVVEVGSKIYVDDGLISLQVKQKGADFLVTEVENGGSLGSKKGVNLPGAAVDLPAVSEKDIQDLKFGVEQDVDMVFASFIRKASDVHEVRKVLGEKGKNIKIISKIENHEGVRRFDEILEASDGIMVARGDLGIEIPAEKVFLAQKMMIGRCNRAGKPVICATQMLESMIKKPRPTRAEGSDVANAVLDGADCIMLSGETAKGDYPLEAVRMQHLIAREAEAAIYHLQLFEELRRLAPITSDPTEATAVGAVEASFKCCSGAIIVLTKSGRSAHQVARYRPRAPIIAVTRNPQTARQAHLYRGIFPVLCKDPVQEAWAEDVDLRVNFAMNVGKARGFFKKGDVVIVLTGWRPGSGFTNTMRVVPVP

Activity change, positive = activation, inactive:
O=S(=O)(c1ccc2c(c1)OCCO2)N1CCN(S(=O)(=O)c2c(F)cccc2F)CC1 -3.2%
Cc1ccc(NS(=O)(=O)c2ccc3c(c2)CCC(=O)N3)cc1C 7.13%
Cn1c2cc(S(C)=O)sc2c2cnn(Cc3cccc(N)c3)c(=O)c21 (stereo not given) 1.03%
Nc1cccc(S(=O)(=O)N2CCCN(S(=O)(=O)c3ccc4c(c3)OCCO4)CC2)c1 6.24%
COc1cccc(Cn2ncc3c4sc(S(C)=O)cc4n(C)c3c2=O)c1 (stereo not given) -3.35%
